Source: PubChem BioAssay
SARS PLP yeast = qHTS of Yeast-based Assay for SARS-CoV PLP | S. cerevisiae expressing SARS-CoV PLpro, growth rescue | Potency, µM (doses to about 32.9 µM), inactives show at the top dose activity, positive = growth rescue, actives largely listed as activators | 330,000 tested, 0.19% active | AID 485353, 2010; calls by dose curve; further: potency means the concentration at half of the fitted maximal effect; 0% is about no effect; nearly all actives have a fitted effect of over 55% in size
AmpC inh no detg = qHTS Inhibitors of AmpC Beta-Lactamase (assay without detergent) | Potency, µM (series often up to 57.1 µM), for the others: top-dose activity change, negative = inhibition, usual class: inhibitors | P00811 | 330,000 tested, 0.52% active | AmpC nitrocefin hydrolysis, absorbance 480 nm, 0.0001% Triton;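 further: potency means the concentration at half of the fitted maximal effect; plate controls were no compound for no effect and no enzyme for full effect; nearly all actives have a fitted effect of over 20% in size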
Target sequence (P00811 whole entry, looked up): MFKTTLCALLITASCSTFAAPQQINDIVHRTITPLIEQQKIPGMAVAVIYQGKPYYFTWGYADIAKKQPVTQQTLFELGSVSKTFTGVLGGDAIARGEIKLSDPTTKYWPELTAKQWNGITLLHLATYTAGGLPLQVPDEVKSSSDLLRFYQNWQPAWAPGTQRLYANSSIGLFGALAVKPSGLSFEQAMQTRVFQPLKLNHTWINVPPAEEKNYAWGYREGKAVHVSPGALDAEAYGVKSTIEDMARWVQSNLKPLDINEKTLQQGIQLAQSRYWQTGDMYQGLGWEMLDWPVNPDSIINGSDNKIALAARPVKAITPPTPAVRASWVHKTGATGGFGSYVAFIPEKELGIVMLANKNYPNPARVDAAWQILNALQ
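20 mM phosphate pH 7.0 + 0.01% (detergent screen) or 0.0001% Triton X-100; 5.3 nM AmpC reagent; cpd preinc 15 min RT; nitrocefin (800 uM stock) to start; A480 q20 s × 4 min; Activity was normalised to no-enzyme and no-compound control wells.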
Cycloheximide cs = Cycloheximide Counterscreen for Small Molecule Inhibitors of Shiga Toxin; 300,000 tested, 12% active; AID 2314, 2010; max response, %; cell reporter, cycloheximide protein synthesis inhibition counterscreen; in the data active means max response mostly above about 13%, no sharp cut-off; inactive means mostly below about 14%; further: read at 38.3 µM for the half of the compounds with a filed dose; 0% is about no effect
AmpC detergent = qHTS Inhibitors of AmpC Beta-Lactamase (assay with detergent); AID 485294, 2010; AmpC hydrolysis of nitrocefin, absorbance 480 nm, 0.01% Triton; P00811; Potency, µM (titrated, usually from 114 µM), for inactives: top-dose activity change, negative = inhibition, hits mostly inhibitors; 370,000 tested, 0.041% active;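 further: potency means the concentration at half of the fitted maximal effect; 0% = no-compound wells and -100% = no-enzyme wells; nearly all actives have a fitted effect of over 25% in size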
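20 mM phosphate pH 7.0 + 0.01% (detergent screen) or 0.0001% Triton X-100; 5.3 nM AmpC reagent; cpd preinc 15 min RT; nitrocefin (800 uM stock) to start; A480 q20 s × 4 min; Activity was normalised to no-enzyme and no-compound control wells.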
AMA1 RON2 block = qHTS for Inhibitors of AMA1-RON; Towards Development of Antimalarial Drug Lead: Primary Screen. AID 720542, 2013. 360,000 tested, 0.2% active. AlphaScreen AMA1-biotinylated RON2 peptide binding. Potency, µM (series often up to 58.2 µM), inactives show at the top dose activity change, negative = inhibition, hits mostly inhibitors;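 further: potency means the concentration at half of the fitted maximal effect; 0% = vehicle wells and -100% = peptide control; nearly all actives have a fitted effect of over 45% in size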
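AMA1 (3D7) with his tag at 25 nM final met compounds first, then biotinylated RON2 peptide at 25 nM; detection used donor plus acceptor beads, 10 µg/mL apiece, read by AlphaScreen after 30 min at room temperature.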
Shiga inhibitor = A qHTS for Small Molecule Inhibitors of Shiga Toxin | inhibition, % at 38.7 µM | Vero cells, Shiga toxin protein synthesis inhibition reporter | AID 2315, 2010 | 290,000 tested, 9.2% active; in the data active means inhibition mostly above about 28%, no sharp cut-off; inactive means mostly below about 43%; further: 0% is about no effect
An asterisk follows results filed as active; ? = inconclusive; nt = no result shown; [ ] = another dose, or the depositor's remark. Only a selection was taken, and hits are over-represented in it overall. Unless noted, the call rests on the fitted dose curve; in most records, active means well fitted curve in the direction sought with a large enough effect; inconclusive means small, poorly fitted or top-dose-only effect, or another doubt; inactive means no such curve, though single readings can be large; an effect the other way counts as inactive or inconclusive.

SMILES	SARS PLP yeast	AmpC inh no detg	Cycloheximide cs	AmpC detergent	AMA1 RON2 block	Shiga inhibitor
O=C(Nc1nc2ccc(Cl)cc2s1)C1CCCO1 (centres undefined)	-3%	5%	43*	-6%	-4%	106*
CC(=O)NCCc1csc(-c2ccccc2)n1	5%	-12%	16*	3%	-5%	39
COC(=O)C1(C)NC(=O)c2ccccc2N1 (centres undefined)	3%	-2%	15*	-16%	-3%	1
CCOc1ccc2nc(N3CCCC(C(=O)NCc4ccc(OC)cc4)C3)sc2c1 (centres undefined)	nt	nt	nt	-9%	nt	nt
COC(=O)c1cccc(Cn2c(Cl)c(/C=N/Nc3ccccc3C)sc2=O)c1	-16%	32µM*	-4	2%	?	-6
O=C(OCc1ccccc1)c1cc(S(=O)(=O)N2CCCCC2)ccc1N1CCOCC1	-5%	43%	nt	1%	3%	nt
Cc1nn(-c2ccccc2)c(C)c1/C=N/NC(=O)c1ccc(F)cc1	nt	nt	nt	nt	-1%	nt
COc1ccc(OCc2cc(C(=O)N3CCN(CC(=O)N(C)C)CC3)no2)c(Cl)c1	1%	120%	23*	-11%	15%	3
COc1ccc(NC(=O)CSCC(=O)Nc2sccc2C#N)cc1	-1%	-19%	nt	?	-15%	nt
Cc1nc2ccc(NC(=O)N(C(C)C)C(C)C)cc2s1	4%	-17%	35*	-5%	2%	53*
COc1ccc(Nc2nnc(SCC(=O)N3CCCC3)s2)cc1	-1%	-15%	1	4%	8%	-3
N#Cc1cc(Nc2c(N)nc[nH]c2=O)c([N+](=O)[O-])cc1C#N	-1%	-11%	-1	-1%	49%	1
O=C(COc1ccc2ccccc2c1Br)N1CCCCC1	-4%	37%	62*	2%	-8%	89*
O=c1[nH]c(CN2CC=C(c3ccccc3)CC2)nc2cc(C(F)(F)F)ccc12	-11%	18%	0	3%	3%	-5
Cc1cccc(-c2nnc(SCC(=O)NC3CC3)n2C)c1	-3%	-9%	-1	8%	-1%	-1
O=c1c2c(nc3cc(-c4ccc(F)cc4)[nH]n13)CCC2	3%	4%	101*	11%	0%	100*
Cc1ccc(N(C)C(=O)N2CCN(c3ccccn3)CC2)cc1	3%	10µM*	-2	?	-2%	14
Cc1cccc(C(=O)Nc2cccc(C(=O)N/N=C/c3ccncc3)c2)c1	-7%	-38%	-2	-2%	15%	-3
COc1ccccc1N1CCN(C(=O)c2ccc(CS(=O)(=O)c3ccccc3OC)o2)CC1	5%	121%	15*	-12%	29%	10
Cc1cccc(NC(=O)CCSc2ccccc2)c1C	0%	-3%[2.29 µM]	12*	-2%	14%	19
Cc1[nH]c2ccccc2c1/C=N/NC(=O)c1ccc(N)cc1	0%	-15%	20	0%	12%	6
COc1ccc(CCNc2cc(C)nc3c(-c4ccc(Cl)cc4)cnn23)cc1OC	-16%	27%	6	?	30%[11.6 µM]	-8
COc1ccc2c(Cl)c(C(=O)N/N=C3\CCCC(=O)C3)sc2c1	-2%	30%	14	-7%	29%	47*
Cc1ccc(NC(=O)CCCc2ccccc2)nc1	-1%	-18%	44*	4%	3%	89*
c1ccc(Nc2nc(-c3ccncc3)cs2)cc1	-53%	-1%	60*	0%	-7%	47*
COc1cccc(NC(=O)c2cnn(-c3ccccc3)c2C)c1	-6%	-9%	32*	-3%	-2%	53*
O=C1CSC2=NCN(c3ccc4c(c3)OCO4)CN12	4%	-35%	35*	-8%	-19%	96*
CC(=O)Nc1ccc(NC(=O)c2ccc(CSc3ccccc3)o2)cc1	1%	-37%	4	0%	-5%	13
CCOc1cc(CNC(=O)c2ccc(C)c(NC(=O)c3nsc4ccccc34)c2)ccc1OC	nt	nt	nt	29%	nt	nt
